An excerpt weighted towards active compounds, which were near 11% of everything screened.
HCV inh: HCV inhibition. 340,000 tested, 3.4% active. Huh7.5.1 HCVcc-Cre infection, luciferase reporter, 44 h. Potency, µM (titrated, usually from 41.8 µM), without a hit: at the top dose activity change, negative = inhibition, actives largely listed as inhibitors; note: % is set by controls: 0 for no effect and ±100 for the full control effect
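1,000 cells/well; 4 h culture; + compound; + HCVcc-Cre (~0.5 moi); 44 h; luciferase substrate, RT 15 min; read 15 sec.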
NS1 function inh: influenza NS1 inhibition. AID 2326. 270,000 tested, 0.4% active. Potency, µM (series often up to 46.1 µM), for inactives: at the highest dose activity, positive = more growth; calls by dose curve; note: actives are rising curves; nearly all actives have a fitted effect of over 50% in size
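Compounds were scored for reversing the slow growth caused by influenza A NS1 in S. cerevisiae, measured by optical density at 600 nm. Assay medium contained 2% galactose at pH 6.0; NS1-free yeast of the same strain were the positive control.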
Vaccinia mCherry: inhibitors of vaccinia virus infection (mCherry reporter signal) | Vaccinia virus mCherry reporter infection, fluorescence | Potency, µM (series often up to 36.5 µM), for inactives: top-dose activity change, negative = inhibition, usual class: inhibitors | 310,000 tested, 0.63% active; calls by dose curve; tested in A549 cells; note: % is set by controls: 0 for no effect and ±100 for the full control effect; nearly all actives have a fitted effect of over 35% in size
Pf growth 48h: P. falciparum growth inhibition at 48 hours (one generation); P. falciparum luciferase growth in erythrocytes, 48 h; Potency, µM (series often up to 28.7 µM), for inactives: top-dose activity change, negative = inhibition, usual class: inhibitors; 310,000 tested, 5.9% active; AID 504832; note: % is set by controls: 0 for no effect and ±100 for the full control effect
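Cell-based growth assay: transgenic P. falciparum expressing firefly luciferase, cultured in red cells within RPMI 1640 containing 0.5% w/v Albumax, 24 mM bicarbonate and gentamycin. A drop in luciferase activity indicates inhibition.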
Pf growth 96h: P. falciparum growth inhibition at 96 hours; P. falciparum luciferase reporter growth, 96 h; 320,000 tested, 6.9% active; Potency, µM (series often up to 28.7 µM), for the others: at the highest dose activity change, negative = inhibition, most hits filed as inhibitors; note: % is set by controls: 0 for no effect and ±100 for the full control effect
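P. falciparum expressing integrated firefly luciferase grown in erythrocytes (2% hematocrit, 0.05% parasitemia final) with compounds for 96 hours at 37 C, 5% CO2. Growth inhibition read as loss of luminescence after adding luciferase detection reagent.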
VACV Venus inh: vaccinia inhibition (Venus reporter); Vaccinia virus Venus reporter expression, fluorescence; Potency, µM (titrated, usually from 36.5 µM), inactives show at the highest dose activity change, negative = inhibition, most hits filed as inhibitors; 330,000 tested, 0.46% active; calls by dose curve; tested in A549 cells; note: % is set by controls: 0 for no effect and ±100 for the full control effect; nearly all actives have a fitted effect of over 30% in size
* hit, by the source's call; [ ] = another dose, or the depositor's remark. Unless noted, calls come from the whole dose curve; as a rule, active = well fitted inhibition curve with a large enough effect; inconclusive = small, poorly fitted or top-dose-only effect, or another doubt; inactive = no such curve, though single readings can be large or run the other way. Potency is the fitted concentration of half-maximal effect.

How did O=C(N/N=C/c1cccc(Oc2ccccc2)c1)c1ccncc1 do in these assays?
HCV inh: 7.7%; Vaccinia mCherry: -3.3%; Pf growth 48h: 6.7%; Pf growth 96h: 3.7µM*; VACV Venus inh: 4.1%

Results for OCC1(Cc2ccccc2C(F)(F)F)CCN(Cc2ccccc2)CC1 ?
HCV inh: -19.2%; NS1 function inh: 6.1%; Vaccinia mCherry: -3.5%; Pf growth 48h: 11.7µM*; Pf growth 96h: inconclusive; VACV Venus inh: -15.7%

What do the screens show for `CCCN(C(=O)c1cc2c(Cl)nc3ccccc3c2s1)c1cccc(C)c1`?
Vaccinia mCherry: 14.1%; VACV Venus inh: -11.8%

What do the screens show for `COCCN(CCOC)c1nc(-c2ccc(Cl)cc2)nc2ccccc12`?
HCV inh: inconclusive; NS1 function inh: -33.9%; Pf growth 48h: 0.0%; Pf growth 96h: inconclusive

Results for COc1cccc2c(=O)n(CC(=O)N3CCCCC3)ccc12 ?
HCV inh: 20.0%; NS1 function inh: -3.8%; Vaccinia mCherry: -26.5%; Pf growth 48h: 4.8%; Pf growth 96h: 0.0%; VACV Venus inh: 2.2%

Results for O=C(Nc1ccccc1)c1ccc(N2CCN(c3ccccc3)CC2)c(S(=O)(=O)N2CCOCC2)c1 ?
HCV inh: -6.9%; NS1 function inh: 20.0%; Pf growth 96h: 4.15µM*

How did COc1ccccc1NC(=S)NCCc1ccc(OC)c(OC)c1 do in these assays?
HCV inh: -29.3%; NS1 function inh: -5.8%; Vaccinia mCherry: inactive; Pf growth 48h: 2.62µM*; Pf growth 96h: 4.65µM*; VACV Venus inh: -16.0%

How did Cc1ccc(S(=O)(=O)Nc2ccc3ccccc3c2)cc1 do in these assays?
HCV inh: -4.7%; Vaccinia mCherry: inconclusive; VACV Venus inh: inconclusive

Results for CCC(C)NC(=O)C1CCC(=O)N(c2cc(OC)c(OC)c(OC)c2)C1c1ccc(OC)cc1 (configuration not stated) ?
HCV inh: 14.4%; NS1 function inh: -2.7%; Vaccinia mCherry: -4.5%; Pf growth 48h: inconclusive; Pf growth 96h: inconclusive; VACV Venus inh: -4.3%

Results for COc1ccc(Cn2c(C3CC3)nc3ccc(NC(=O)c4cccnc4)cc3c2=O)cc1 ?
HCV inh: inconclusive; NS1 function inh: 3.3%; Vaccinia mCherry: inactive; Pf growth 48h: inconclusive; Pf growth 96h: 0.3%; VACV Venus inh: -21.4%

What do the screens show for `Cc1ccc[n+](C(C)C(=O)Nc2ccc([N+](=O)[O-])cc2C)c1` (configuration not stated)?
HCV inh: -0.5%; Vaccinia mCherry: -12.4%; Pf growth 48h: 3.4%; Pf growth 96h: 28.6%; VACV Venus inh: -6.0%

Results for Cc1csc2nc(O)c(C(=O)NC3CCCCC3C)c(=O)n12 (configuration not stated) ?
HCV inh: inconclusive; Vaccinia mCherry: 6.3%; Pf growth 48h: 7.38µM*; Pf growth 96h: inconclusive; VACV Venus inh: 1.3%

How did CSc1ccc(/C=N/n2c(Cc3ccc(Br)cc3)n[nH]c2=S)cc1 do in these assays?
HCV inh: -20.5%; Vaccinia mCherry: inactive; Pf growth 48h: inconclusive; Pf growth 96h: 4.2%; VACV Venus inh: -9.9%

Results for O=C(O)c1ccc(CSc2nc3ccccc3o2)cc1 ?
HCV inh: 10.2%; NS1 function inh: -68.9%; Vaccinia mCherry: -6.3%[1.46 µM]; Pf growth 48h: 30.6%; Pf growth 96h: inconclusive; VACV Venus inh: -22.6%

Results for COc1ccc(S(=O)(=O)N2CCCCC2)cc1NC(=O)c1cc(C)on1 ?
HCV inh: 1.0%; Vaccinia mCherry: inactive; Pf growth 48h: -1.4%; Pf growth 96h: -22.3%; VACV Venus inh: -3.2%

How did CC[N+](CC)(CC)CCOc1cccc(OCC[N+](CC)(CC)CC)c1OCC[N+](CC)(CC)CC do in these assays?
HCV inh: -0.4%; NS1 function inh: -20.8%; Vaccinia mCherry: -7.5%; Pf growth 48h: 16.2%; Pf growth 96h: 26.1%; VACV Venus inh: -16.0%

Results for CCOCCCNC(=O)c1cccc(OC2CCN(S(C)(=O)=O)CC2)c1 ?
HCV inh: 4.3%; NS1 function inh: -21.6%; Pf growth 48h: 27.7%; Pf growth 96h: -16.3%

How did Cc1cc(NC(=O)c2cc(-c3ccccc3C)nc3ccccc23)no1 do in these assays?
HCV inh: -6.2%; NS1 function inh: 8.5%; Vaccinia mCherry: -10.1%; Pf growth 48h: inconclusive; Pf growth 96h: inconclusive; VACV Venus inh: -5.0%

Results for COc1ccc(Oc2ncnc3c2oc2ccc(Br)cc23)cc1 ?
HCV inh: 0.2%; NS1 function inh: -8.6%; Vaccinia mCherry: -10.7%; Pf growth 48h: 23.6%; Pf growth 96h: 23.0%; VACV Venus inh: -4.3%

What do the screens show for `Cc1ccc(S(=O)(=O)Cn2nnnc2CN(Cc2ccco2)Cc2cccs2)cc1`?
HCV inh: 3.6%; NS1 function inh: -14.7%; Vaccinia mCherry: -26.4%; Pf growth 48h: 10.4µM*; Pf growth 96h: 18.0%; VACV Venus inh: -27.2%

What do the screens show for `O=S1(=O)N=C(N/N=C/c2cccs2)c2ccccc21`?
HCV inh: 1.1%; NS1 function inh: -10.0%; Vaccinia mCherry: -17.0%; Pf growth 48h: inconclusive; Pf growth 96h: 13.1µM*; VACV Venus inh: -9.0%

What do the screens show for `CCN(CC)C(=O)c1[nH]cnc1C(=O)N[C@@H](C)c1ccccc1`?
HCV inh: 1.8%; Vaccinia mCherry: inactive; Pf growth 48h: 0.0%; Pf growth 96h: 0.0%; VACV Venus inh: -12.1%

Results for COc1ccc(-c2nc(N/N=C(\C)c3ccc(O)cc3)c3ccccc3n2)cc1 ?
HCV inh: 10µM*; NS1 function inh: 23.6%; Pf growth 48h: inconclusive; Pf growth 96h: -98.0%

Results for CCn1c(C)c(C(C)=O)c(N2CCCCC2)nc1=S ?
HCV inh: -0.4%; NS1 function inh: 1.8%; Pf growth 48h: -0.2%; Pf growth 96h: 11.7µM*; VACV Venus inh: -23.4%

How did CC(C)OCCCn1c(=N)c(C(N)=S)cc2c(=O)n3ccccc3nc21 do in these assays?
HCV inh: inconclusive; NS1 function inh: 11.1%; Pf growth 96h: 13.1µM*

How did CCn1c2ccccc2c2cc(C3C(C#N)=C(N)OC4=C3C(=O)CC(C)(C)C4)ccc21 (configuration not stated) do in these assays?
NS1 function inh: -1.9%; Pf growth 48h: 27.8%; Pf growth 96h: 136.4%

Results for CC(=O)Nc1cccc(/C(C)=N/NC(=O)c2cccc(S(=O)(=O)N3CCOCC3)c2)c1 ?
HCV inh: 1.3%; Vaccinia mCherry: -1.6%; Pf growth 48h: -1.9%; Pf growth 96h: 11.7µM*; VACV Venus inh: 1.9%

Results for CC/C(=C\C=C\[C@@H]1C=C[C@@H]2CCC[C@H]2[C@@H]1C(=O)c1ccc[nH]1)[C@@H]1O[C@@H]([C@@H](C)C(=O)O)CC[C@@H]1C ?
HCV inh: inconclusive; NS1 function inh: -32.7%; Pf growth 48h: 2.62µM*; Pf growth 96h: inconclusive

Results for CCc1ccccc1-n1c(SCC(=O)NC)nnc1-c1cccnc1 ?
HCV inh: 19.2%; NS1 function inh: 3.4%; Vaccinia mCherry: -17.3%; Pf growth 48h: inconclusive; Pf growth 96h: 2.8%; VACV Venus inh: -6.6%

Bioassay records (PubChem)
